The source of these data is PubChem BioAssay (Tox21).

A short description of assay [1]: qHTS assay to identify small molecule antagonists of the glucocorticoid receptor (GR) signaling pathway - cell viability counter screen (AID 720693). Further: nearly all actives have a fitted effect of over 55% in size. In general terms: Quantitative high-throughput screening tests each substance at several concentrations.
Assay [2] in a line: qHTS assay for identifying genotoxic compounds that show differential cytotoxicity against isogenic chicken DT40 cell lines with known DNA damage response pathways - wild type cell line (AID 743012). Further: nearly all actives have a fitted effect of over 60% in size. Further: potency means the concentration at half of the fitted maximal effect. The method, boiled down:
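Cells (DT40 wild type, 300/well) are treated with DMSO-dissolved compounds after a ~0.5 h pre-incubation and kept 40 h at 37 C/5% CO2. Viability is then measured by CellTiter-Glo luminescence following 30 min at room temperature.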

A short description of assay [3]: qHTS assay for identifying genotoxic compounds that show differential cytotoxicity against isogenic chicken DT40 cell lines with known DNA damage response pathways - Rev3 mutant cell line (AID 743014). Further: nearly all actives have a fitted effect of over 55% in size. Further: potency means the concentration at half of the fitted maximal effect.
The nature of assay [4]: qHTS assay for identifying genotoxic compounds that show differential cytotoxicity against isogenic chicken DT40 cell lines with known DNA damage response pathways - Rad54/Ku70 mutant cell line (AID 743015). Further: nearly all actives have a fitted effect of over 60% in size. Further: potency means the concentration at half of the fitted maximal effect.
Assay [5] can be described thus: qHTS assay to identify small molecule antagonists of the androgen receptor (AR) signaling pathway - cell viability counter screen (AID 743033; further: nearly all actives have a fitted effect of over 45% in size).
Assay [6] is described as follows: qHTS assay to identify small molecule antagonists of the androgen receptor (AR) signaling pathway using the MDA cell line - cell viability counter screen (AID 743041; further: nearly all actives have a fitted effect of over 45% in size). The method, boiled down:
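R1881-driven MDA-kb2 AR-luc cells, 3,000/well, were dosed with library compounds for 16 h; cell health came from CellTiter-Fluor fluorescence in the reporter wells.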

Assay [7] can be described thus: qHTS assay to identify small molecule antagonists of the thyroid receptor (TR) signaling pathway - cell viability counter screen (AID 743064). Further: nearly all actives have a fitted effect of over 50% in size. Further: potency means the concentration at half of the fitted maximal effect. The method, boiled down: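 Viability of T3-stimulated (1 nM final) GH3.TRE-Luc cells is measured by CellTiter-Fluor fluorescence after 23.5 h compound exposure at 37 °C plus 30 min reagent incubation.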
A short description of assay [8]: qHTS assay to identify small molecule antagonists of the thyroid receptor (TR) signaling pathway (AID 743065). Further: nearly all actives have a fitted effect of over 55% in size. Further: potency means the concentration at half of the fitted maximal effect. On activity, negative = inhibition: series mostly up to about 70 µM. In a few lines:
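Antagonism measured as loss of luciferase signal in GH3 cells stably carrying a TRE-luciferase reporter, co-treated with compound and T3 (1 nM final) for 23.5 h at 37 C. Viability was read in the same well by CellTiter-Fluor.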

In assay [9] the test system is thyroid hormone receptor (rat, GH3 cells). The assay can be described thus: qHTS assay to identify small molecule agonists of the thyroid receptor (TR) signaling pathway (AID 743066; calls by dose curve).
The target of assay [10] is Estrogen receptor (Homo sapiens) (UniProt P03372). The assay can be described thus: qHTS assay to identify small molecule antagonists of the estrogen receptor alpha (ER-alpha) signaling pathway (AID 743069; active means well fitted curve in the direction sought with a large enough effect in the signal ratio in the repeat runs, not every such curve was filed as active; the % refers to the signal ratio). In a few lines:
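Compound effects are measured against 17beta-estradiol stimulation in HEK293 cells with a UAS-controlled beta-lactamase reporter for ER-alpha. Exposure lasts 18 hr at 37C; LiveBLAzer B/G FRET substrate follows for 2 hr at room temperature.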

A short description of assay [11]: qHTS assay to identify small molecule antagonists of the estrogen receptor alpha (ER-alpha) signaling pathway - cell viability counter screen (AID 743074; calls by dose curve;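 further: HEK293 cells carrying ER-alpha-UAS-bla reporter stimulated with 17beta-estradiol; nearly all actives have a fitted effect of over 45% in size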).
Assay [12] deals with Estrogen receptor (Homo sapiens) (UniProt P03372). Description: qHTS assay to identify small molecule agonists of the estrogen receptor alpha (ER-alpha) signaling pathway (AID 743075; calls by dose curve).
Estrogen receptor (Homo sapiens), sequence (P03372 whole entry, looked up): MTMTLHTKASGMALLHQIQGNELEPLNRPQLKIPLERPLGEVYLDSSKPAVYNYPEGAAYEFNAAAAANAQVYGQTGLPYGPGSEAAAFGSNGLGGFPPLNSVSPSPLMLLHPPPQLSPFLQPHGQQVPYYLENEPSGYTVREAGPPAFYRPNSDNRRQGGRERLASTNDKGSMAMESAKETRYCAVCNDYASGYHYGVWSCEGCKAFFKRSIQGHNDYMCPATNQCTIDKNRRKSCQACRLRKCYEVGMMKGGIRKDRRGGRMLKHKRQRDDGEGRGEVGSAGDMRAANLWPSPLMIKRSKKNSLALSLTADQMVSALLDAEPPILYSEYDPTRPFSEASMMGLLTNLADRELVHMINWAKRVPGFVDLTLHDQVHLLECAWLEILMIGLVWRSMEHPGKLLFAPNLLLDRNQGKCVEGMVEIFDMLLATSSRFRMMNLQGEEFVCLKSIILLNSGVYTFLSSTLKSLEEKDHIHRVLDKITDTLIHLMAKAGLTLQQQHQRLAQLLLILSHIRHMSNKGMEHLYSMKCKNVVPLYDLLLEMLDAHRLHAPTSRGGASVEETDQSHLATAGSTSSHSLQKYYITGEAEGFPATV
Assay [13] has the same target. Description: qHTS assay to identify small molecule agonists of the estrogen receptor alpha (ER-alpha) signaling pathway using the BG1 cell line (AID 743079). Further: nearly all actives have a fitted effect of over 20% in size.
A short description of assay [14]: qHTS assay to identify small molecule antagonists of the estrogen receptor alpha (ER-alpha) signaling pathway using the BG1 cell line (AID 743080; calls by dose curve;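 further: BG1 cells stimulated with 17beta-estradiol alongside compound; series mostly up to about 70 µM; nearly all actives have a fitted effect of over 25% in size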). The method, boiled down:
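Readout is ONE-Glo luminescence, taken 30 min at room temperature after reagent addition, preceded by a CellTiter-Fluor viability read; BG1-Luc-4E2 cells had received compound and 17beta-estradiol for 21.5 h at 37 C.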

Assay [15] can be described thus: qHTS assay to identify small molecule antagonists of the estrogen receptor alpha (ER-alpha) signaling pathway using the BG1 cell line - cell viability counter screen (AID 743081).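 Further: compound given together with 17beta-estradiol as the ER stimulus; nearly all actives have a fitted effect of over 45% in size.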 Further: potency means the concentration at half of the fitted maximal effect. On activity change, negative = cytotoxicity: series mostly up to about 70 µM.
Assay [16] has as its target Aromatase (Homo sapiens) (UniProt P11511). The assay can be described thus: qHTS assay to identify aromatase inhibitors (AID 743083). Further: series mostly up to about 70 µM; nearly all actives have a fitted effect of over 55% in size.
Assay [17] addresses Androgen receptor (Homo sapiens) (UniProt P10275). Description: qHTS assay to identify small molecule agonists of the androgen receptor (AR) signaling pathway (AID 743036; active means well fitted activation curve with a large enough effect in the signal ratio in the repeat runs, with a control signal flat, not every such curve was filed as active; the % refers to the signal ratio). The method, boiled down: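 Screening used 2,000 AR-bla HEK293 cells per well, treated 16 h at 37C with test compounds in DMSO alongside positive and DMSO-only controls; beta-lactamase activity was then read by LiveBLAzer B/G FRET fluorescence after 2 h at room temperature.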

The target is the same in assay [18]. The assay can be described thus: qHTS assay to identify small molecule agonists of the androgen receptor (AR) signaling pathway using the MDA cell line (AID 743040; further: nearly all actives have a fitted effect of over 20% in size). In a few lines: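 After a 5 h incubation at 37C and 0% CO2, MDA-kb2 reporter cells were dosed with compounds in DMSO and kept 16 h under the same conditions. Luciferase activity was then read as luminescence with ONE-Glo.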

Assay [19] has the same target. Description: qHTS assay to identify small molecule antagonists of the androgen receptor (AR) signaling pathway using the MDA cell line (AID 743042; further: nearly all actives have a fitted effect of over 55% in size). In a few lines: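 Antagonist mode: compounds plus R1881 agonist added to MDA-kb2 AR-luc cells, incubated 16 h at 37C. Luciferase reporter luminescence quantified, with multiplexed CellTiter-Fluor readout for cell viability.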

The target is the same in assay [20]. The assay can be described thus: qHTS assay to identify small molecule antagonists of the androgen receptor (AR) signaling pathway (AID 743035; active means well fitted inhibition curve with a large enough effect in the signal ratio in the repeat runs, not every such curve was filed as active; the % refers to the signal ratio). The method, boiled down:
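Antagonism is scored as loss of R1881-driven beta-lactamase reporter expression in HEK293 cells carrying the reporter under a UAS element, after 16 h co-treatment at 37C and a 2 h room-temperature FRET substrate read.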

“And” between values parts separate entries of the source, which are not always exact repeats. Equal entries are not always repeated. Records with an inconclusive call do not appear. Some compounds were tested as several samples or in several runs, with calls that do not always agree. The source made the active and inactive calls. Unless noted, the call rests on the fitted dose curve; in most records, active means well fitted curve in the direction sought with a large enough effect in the repeat runs; inconclusive means weak or mixed curves; inactive means no such curve, though single readings can be large; an effect the other way counts as inactive or inconclusive.
On the % scale 0 is the no-effect control and ±100 the full control effect.

Aromatase (Homo sapiens), sequence (P11511 whole entry, looked up): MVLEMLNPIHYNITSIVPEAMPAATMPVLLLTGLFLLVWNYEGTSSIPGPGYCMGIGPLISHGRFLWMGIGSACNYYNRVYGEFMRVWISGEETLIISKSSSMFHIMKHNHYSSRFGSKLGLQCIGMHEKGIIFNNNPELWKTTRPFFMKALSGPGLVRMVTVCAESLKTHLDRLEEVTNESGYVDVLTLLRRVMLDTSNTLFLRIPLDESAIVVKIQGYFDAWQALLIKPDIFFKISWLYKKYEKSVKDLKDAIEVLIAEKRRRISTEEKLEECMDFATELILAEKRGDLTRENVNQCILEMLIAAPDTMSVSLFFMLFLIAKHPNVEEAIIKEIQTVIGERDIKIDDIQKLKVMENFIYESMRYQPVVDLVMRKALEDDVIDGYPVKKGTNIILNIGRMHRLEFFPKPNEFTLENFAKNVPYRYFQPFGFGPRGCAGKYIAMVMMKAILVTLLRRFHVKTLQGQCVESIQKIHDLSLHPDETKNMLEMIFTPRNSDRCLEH
Androgen receptor (Homo sapiens), sequence (P10275 whole entry, looked up): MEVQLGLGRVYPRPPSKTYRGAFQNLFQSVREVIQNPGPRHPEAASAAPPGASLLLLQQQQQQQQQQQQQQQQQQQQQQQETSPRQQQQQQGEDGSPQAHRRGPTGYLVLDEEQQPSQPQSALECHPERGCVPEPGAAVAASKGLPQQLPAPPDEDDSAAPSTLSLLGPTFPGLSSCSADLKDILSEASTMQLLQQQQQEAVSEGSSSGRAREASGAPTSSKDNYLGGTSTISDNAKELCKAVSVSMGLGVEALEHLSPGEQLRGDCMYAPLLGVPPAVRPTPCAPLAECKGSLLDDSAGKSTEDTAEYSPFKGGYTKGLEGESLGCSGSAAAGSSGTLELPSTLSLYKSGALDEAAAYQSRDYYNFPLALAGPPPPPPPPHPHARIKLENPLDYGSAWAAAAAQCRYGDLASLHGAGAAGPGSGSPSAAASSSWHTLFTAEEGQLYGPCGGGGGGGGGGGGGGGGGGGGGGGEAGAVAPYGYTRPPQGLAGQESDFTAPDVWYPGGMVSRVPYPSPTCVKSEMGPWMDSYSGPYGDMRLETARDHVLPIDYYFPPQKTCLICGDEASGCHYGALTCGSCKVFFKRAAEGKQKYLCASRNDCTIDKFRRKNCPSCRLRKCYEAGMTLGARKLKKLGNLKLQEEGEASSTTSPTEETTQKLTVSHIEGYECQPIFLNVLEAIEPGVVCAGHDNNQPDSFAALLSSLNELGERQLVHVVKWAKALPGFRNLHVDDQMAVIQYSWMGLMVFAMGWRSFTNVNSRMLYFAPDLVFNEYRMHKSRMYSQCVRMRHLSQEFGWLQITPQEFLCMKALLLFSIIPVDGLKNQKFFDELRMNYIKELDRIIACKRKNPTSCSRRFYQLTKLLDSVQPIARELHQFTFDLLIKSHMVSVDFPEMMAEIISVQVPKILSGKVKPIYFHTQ

Regarding `NC(N)=NCCC[C@H](N)C(=O)O`, the Potency result in assay [1], in assay [2], in assay [3], in [4], in assay [5] and in [6] was “inactive” each time. The Potency result in assay [7], in [8], in [9], in assay [10], in assay [11] and in assay [12] was “inactive” each time. Moreover, the Potency entry in assay [13], in assay [14], in assay [15] and in assay [16] was “inactive” each time.

`NCC(=O)O`: the Potency result in [1], in assay [2], in assay [3], in assay [4], in [5] and in [6] was “inactive” each time. Moreover, the Potency result in [7], in assay [8], in [9], in [10], in assay [12] and in [13] was “inactive” throughout. Besides, the Potency entry in [14], in assay [15] and in [16] was “inactive” throughout.

`ClCCOCCOCCCl`: the Potency entry in assay [1], in assay [2], in [3], in assay [4], in [5] and in [6] was “inactive” throughout. Also, the Potency entry in [7], in [8], in assay [9], in [11], in [12] and in [13] was “inactive” each time. Besides, the Potency result in [14], in assay [15] and in [16] was “inactive” in each case.

Regarding `COc1ccc(C)cc1[N+](=O)[O-]`, the Potency entry in assay [1], in assay [2], in [3], in assay [4], in assay [5] and in assay [6] was “inactive” throughout. The Potency entry in assay [7], in [8], in [9], in [11], in assay [15] and in [16] was “inactive” each time.

For the molecule `CC(C)(C)OCC1CO1` (centres undefined), the Potency entry in assay [1], in assay [2], in assay [3], in assay [4], in assay [5] and in assay [6] was “inactive” throughout. Besides, the Potency result in [7], in [8], in [9], in assay [11] and in [15] was “inactive” throughout.

Take `CC(=O)c1ccc2c(c1)N(CCCN1CCC(CCO)CC1)c1ccccc1S2`: the Potency result in assay [1], in [5], in [6], in [10], in [11] and in [12] was “inactive” in each case. In addition, the Potency entry in assay [13], in [14] and in assay [16] was “inactive” throughout. The Potency in assay [2] was 12.7 µM (active); in assay [3] it was 12.7 µM (active); in assay [4] it was 11.4 µM (active); in [7], 10.1 µM (active); in assay [8] it was 11.4 µM (active).

Take `CN(C)c1ccc(C(c2ccccc2)c2ccc(N(C)C)cc2)cc1`: the Potency result in assay [1], in assay [5], in assay [17], in assay [18], in assay [6] and in assay [19] was “inactive” throughout. Besides, the Potency result in assay [7], in [9], in [11], in assay [15] and in [16] was “inactive” in each case. Besides, the Potency in [2] is 6.86 µM (active); in assay [3], 6.86 µM (active); in assay [4], 8.63 µM (active); in assay [8], 24.3 µM (active).

Take `CCC(C)O` (centres undefined): the Potency result in assay [1], in assay [2], in assay [3], in assay [4], in assay [5] and in assay [6] was “inactive” each time. The Potency result in [7], in [8], in assay [9] and in assay [15] was “inactive” in each case.

For `O=C(O)c1ccc(S(=O)(=O)O)cc1C(=O)O`, the Potency entry in assay [1], in assay [2], in assay [3], in assay [4], in assay [5] and in [6] was “inactive” each time. The Potency entry in assay [7], in assay [8], in assay [9], in assay [10], in assay [11] and in assay [12] was “inactive” in each case. The Potency result in [13], in assay [14], in assay [15] and in [16] was “inactive” each time.

Turning to `CCCCc1nc2cccnc2n1Cc1ccc(-c2ccccc2-c2nnn[nH]2)cc1`, the Potency result in assay [1], in assay [2], in [3], in assay [4], in assay [5] and in [6] was “inactive” each time. The Potency result in assay [8], in [9], in [12], in [13], in assay [14] and in assay [15] was “inactive” each time. In assay [16], the Potency entry was “inactive”. The Potency in assay [7] is 54.5 µM (active).

As for `O=C(O)CNCC(=O)O`, the figures for the viability change, negative = cytotoxic in [1] and in [6] were -8.93% [at 7.04 µM] (inactive) and -11.9% [at 8.47 µM] (inactive), respectively. Besides, the activity change, negative = cytotoxicity was 8.65% [at 8.52 µM] (inactive) in assay [2], 1.1% [at 8.55 µM] (inactive) in assay [4], 1.48% [at 7.04 µM] (inactive) in assay [5] and -9.74% [at 8.47 µM] (inactive) in [15]. In addition, the activity, negative = cytotoxicity in assay [3] is -2.98% [at 8.53 µM] (inactive); in assay [11], -3.67% [at 6.72 µM] (inactive). Further, the activity change, negative = inhibition is 0.788% [at 7.04 µM] (inactive) in [20], 1.72% [at 8.47 µM] (inactive) in [19] and 0.887% [at 8.47 µM] (inactive) in assay [14]. Besides, the activation in assay [17] is -0.671% [at 6.9 µM] (inactive); in [9], -1.57% [at 8.08 µM] (inactive); in assay [12], -4.82% [at 6.71 µM] (inactive); in assay [13], 2.44% [at 8.47 µM] (inactive). For the same molecule, in [18], the activity change was 1.91% [at 8.47 µM, stronger effect = higher value] (inactive). The activity change, negative = cytotoxic in assay [7] was 2.43% [at 8.44 µM] (inactive). The activity, negative = inhibition in assay [8] is -3.78% [at 8.44 µM] (inactive); in assay [10], -6.23% [at 6.71 µM] (inactive); in assay [16] it was 14.5% [at 8.47 µM] (inactive).

For `OCCN1CCN(CCCN2c3ccccc3C=Cc3ccccc32)CC1`, the Potency entry in assay [1], in assay [5], in assay [6], in assay [9], in assay [11] and in assay [12] was “inactive” throughout. Also, the Potency entry in [13], in assay [14] and in assay [16] was “inactive” throughout. In addition, the Potency was 5.96 µM (active) and 13.3 µM (active) in assay [2]; 1.68 µM (active) and 15 µM (active) in [3]; 8.41 µM (active) and 26.6 µM (active) in assay [4]; 6.68 µM (active) and 7.5 µM (active) in assay [7]; 11.9 µM (active) and 26.6 µM (active) in assay [8]; 10.6 µM (active) and inactive in [15].

For `CCCCC(CC)COC(=O)CCCCCCCCC(=O)OCC(CC)CCCC` (centres undefined), the Potency result in [1], in assay [2], in assay [3], in assay [4], in [5] and in assay [6] was “inactive” each time. Further, the Potency entry in [7], in assay [8], in [9], in assay [10], in assay [11] and in [12] was “inactive” each time. Besides, the Potency entry in assay [14], in assay [15] and in assay [16] was “inactive” throughout.

Take `Cc1ncc(CO)c(C=O)c1O`: the Potency entry in assay [1], in assay [2], in [3], in [4], in assay [5] and in assay [6] was “inactive” in each case. Further, the Potency result in assay [7], in assay [8], in assay [9], in assay [10], in assay [11] and in assay [12] was “inactive” throughout. Also, the Potency result in [13], in [14], in [15] and in [16] was “inactive” in each case.
